The record followed here is PubChem BioAssay AID1851 (National Center for Advancing Translational Sciences (NCATS), 2009).

Hit rate of the full screen: of about 16,000 compounds, about 5,800 (36%) were called active. Roughly 23% stayed inconclusive and do not appear here. Calls come from the whole dose curve; as a rule, active = well fitted curve in the direction sought with a large enough effect; inconclusive = small, poorly fitted or top-dose-only effect, or effect the other way; inactive = no such curve, though single readings can be large or run the other way. Some of the results follow.
% is set by controls: 0 for no effect and ±100 for the full control effect.

This experiment deals with Cytochrome P450 2C19 (Homo sapiens) (UniProt P33261). The experiment is described as follows: Cytochrome panel assay with activity outcomes. Conditions: recombinant CYP, pro-luciferin dealkylation, luminescence, p450-cyp2c19; series mostly up to 57.1 µM.
Cytochrome P450 2C19 (Homo sapiens), sequence (P33261 whole entry, looked up): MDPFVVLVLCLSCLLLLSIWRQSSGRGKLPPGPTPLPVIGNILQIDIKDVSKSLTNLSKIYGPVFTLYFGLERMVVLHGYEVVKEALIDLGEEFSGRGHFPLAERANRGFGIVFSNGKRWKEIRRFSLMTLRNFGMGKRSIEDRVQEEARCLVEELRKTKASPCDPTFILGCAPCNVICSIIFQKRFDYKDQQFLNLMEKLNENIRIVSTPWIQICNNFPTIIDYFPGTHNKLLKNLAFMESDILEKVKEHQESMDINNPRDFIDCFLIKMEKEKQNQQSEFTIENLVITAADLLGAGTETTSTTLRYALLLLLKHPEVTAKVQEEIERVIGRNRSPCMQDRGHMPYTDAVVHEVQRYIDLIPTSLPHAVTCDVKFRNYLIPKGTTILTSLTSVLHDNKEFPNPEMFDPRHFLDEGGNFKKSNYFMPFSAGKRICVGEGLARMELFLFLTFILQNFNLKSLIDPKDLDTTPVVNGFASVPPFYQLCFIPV
On to `COc1ccc(-c2cc(C3CCN(c4ccc(C(C)=O)cc4[N+](=O)[O-])CC3)[nH]n2)cc1`, for which the concentration at half-maximal activity (AC50) (usually the concentration at which the activity in the assay is half-maximal) was 2.24 µM (active). `CCOc1ccc(NC(=O)c2ccc(OC)cc2)cc1`: the AC50 result is “inactive”. As to `Fc1ccc(Cn2c(SCc3ccc(F)c(C(F)(F)F)c3)nnc2C(F)(F)F)cc1`, the AC50 is 2.82 µM (active). In the case of `COc1cccc(Cn2c(=O)c(CCc3ccccc3)nc3cnc(N4CCN(C)CC4)nc32)c1`, the AC50 was 7.94 µM (active). Still for that read-out and setting: next, `CCO[C@H](c1cc(OC)cc([N+](=O)[O-])c1OC)[C@H](C)/C=C\CC(=O)OC`: 0.398 µM (active); `Cc1cc(=O)[nH]c2c1c(C)nn2C1CCOC(C)(C)C1` (stereo unspecified): “inactive”; `Cc1ccc2nc(-c3ccccc3)cc(C(=O)NCCCn3ccnc3)c2c1`: 2 µM (active).

In the case of `CC(=O)C1=NOC(CNC(=O)c2c(-c3ccccc3Cl)noc2C)C1` (stereo unspecified), the concentration at half-maximal activity (AC50) was 11.2 µM (active). As to `N[C@@H](CC1=CS(=O)(=O)c2ccc(Cl)cc21)C(=O)O`, the activity, negative = inhibition is -36.6% [at 11.4 µM] (inactive). In the case of `CCN(CC)CCOC(=O)C1(c2ccc([N+](=O)[O-])cc2)CCCC1`, the AC50 result is “inactive”. Consider `Cc1n[nH]c(C)c1S(=O)(=O)N1CCOCC1`, for which the AC50 result is “inactive”. The same measure, in the same setting: next, `Cc1ccc(C2=Nc3ccccc3S[C@@H](c3cccc([N+](=O)[O-])c3)C2)cc1`: 3.98 µM (active); `Cc1ccc(C(=O)c2cn[nH]c2-c2cc(Cl)ccc2O)cc1`: 0.708 µM (active). As for `CCN(CC)CCNC(=O)c1cc(S(C)(=O)=O)ccc1OC`, the AC50 result was “inactive”.

For `CS(=O)(=O)N1CCC2(CCCN(C(=O)Nc3cccc(F)c3)C2)CC1`, the AC50 entry was “inactive”.

For `O=C(CC(=O)N/N=C\c1c(Cl)cccc1Cl)NCc1ccccc1`, the AC50 was 2.51 µM (active). For the molecule `Cc1ccc(N(C(=O)c2csnn2)C(C(=O)NC(C)(C)C)c2cccs2)cc1` (stereo unspecified), the AC50 was 2.51 µM (active). The same measure, in the same setting: next, `Cn1c(CNC(=O)Nc2ccccc2)nnc1SCc1ccccc1`: 7.08 µM (active); `O=C(CCC(=O)OCc1ccc(C(=O)Oc2ccccc2)cc1)Nc1cccc2ccccc12`: 11.2 µM (active); `Cc1noc(C)c1-c1ccc2ncnc(NCCN3CCOCC3)c2c1`: “inactive”. Still for that read-out and setting: to `Cn1c(=O)c2c(ncn2C[C@@H](O)CO)n(C)c1=O` belongs “inactive”; to `Cc1ccc(-c2csc(C(C#N)=C3CCCC3)n2)cc1`, 2.24 µM (active). For the molecule `CC(=O)N1CCC2(CCN(Cc3ccccc3)CC2)CC1`, the AC50 result was “inactive”. Regarding `Oc1ccc([C@@H]2CNCc3sccc32)cc1O`, the AC50 entry is “inactive”. Same read-out and setting: to `CCC(C)OC(=O)C1=C(C)NC(=O)CC1c1ccccc1OC` (stereo unspecified) belongs 2 µM (active). Turning to `O=C1Nc2ccccc2C1=Nc1ccc(S(=O)(=O)Nc2nccs2)cc1`, the activity, negative = inhibition is 21.4% [at 11.4 µM] (inactive).
